Shown are actives, neighbours in structure and some others; about 8.1% of the full set was active somewhere.
ELG1 DNA repair – qHTS screen for small molecules that inhibit ELG1-dependent DNA repair in human embryonic kidney (HEK293T) cells expressing luciferase-tagged ELG1; Potency, µM (top dose mostly 46.1 µM), actives largely listed as inhibitors; HEK293T ELG1-luciferase reporter, luminescence, 16 h; DNA damage induced by 5-fluorouridine; 2.3% of 330,000 active; also: nearly all actives have a fitted effect of over 55% in size
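5-Fluorouridine DNA damage + compound/DMSO, 2,000 cells/well, 16 h, 37 °C/5% CO2. ONE-Glo, 30 min RT, luminescence. Readout = decrease in reporter signal.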
KB-V1 cytotox – qHTS assay for MDR1-selective chemotherapeutics: Primary screen using the drug-selected MDR subline cells KB-V1 | 3.4% of 400,000 active | AID 1347076, 2019 | Potency, µM (doses to about 46.1 µM), most hits filed as cytotoxic | KB-V1 MDR cells viability, CellTiter-Glo, 72 h; also: nearly all actives have a fitted effect of over 60% in size
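In this primary screen, KB-V1 cells overexpressing P-gp are incubated with library compounds (lowest to highest concentration) for 72 h at 37 degrees C before a luminescent ATP viability read.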
KB-3-1 tox – qHTS assay for MDR1-selective chemotherapeutics: Primary screen using the parental adenocarcinoma cell KB-3-1. AID 1347075, 2019. KB-3-1 viability, CellTiter-Glo ATP luminescence, 72 h. Potency, µM (top dose mostly 46.1 µM), hits mostly cytotoxic. 1.4% of 400,000 active; also: nearly all actives have a fitted effect of over 60% in size
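Viability of parental KB-3-1 cells, measured by CellTiter-Glo luminescence, followed a 72 h incubation at 37 °C with pinned compounds in phenol-red-free DMEM containing 10% FBS.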
SW480 rerep – A quantitative high throughput screen for small molecules that induce DNA re-replication in SW480 colon adenocarcinoma cells | SW480 DNA re-replication, Hoechst DNA content imaging, 48 h | Potency, µM (doses to about 46.1 µM), most hits filed as activators | 1.8% of 340,000 active | AID 624297, 2012; also: nearly all actives have a fitted effect of over 55% in size
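DNA re-replication was detected as more nuclei of elevated Hoechst intensity after 48 hr exposure to compound (23 nL pinned per well of 250 cells).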
MCF10A rereplic – A quantitative high throughput screen for small molecules that induce DNA re-replication in MCF 10a normal breast cells; MCF 10A DNA re-replication, Hoechst nuclear intensity, 48 h; Potency, µM (doses to about 46.1 µM), hits mostly activators; 2.9% of 350,000 active; AID 624296, 2012; also: nearly all actives have a fitted effect of over 50% in size
Large screens that a line does not name were inactive. Calls follow the shape of the dose curve; as a rule, active = well fitted curve in the direction sought with a large enough effect; inconclusive = small, poorly fitted or top-dose-only effect, or another doubt; inactive = no such curve, though single readings can be large; an effect the other way counts as inactive or inconclusive.

COc1ccc(C2C(C#N)=C(N)Oc3cc(N)ccc32)cc1 (stereo unspecified)	none
CNC(=O)/C(C#N)=C/c1c(N2CCN(C)CC2)nc2c(C)cccn2c1=O	SW480 rerep inconclusive
NC(=O)c1ccccc1N=Cc1ccccn1	none
CC1CCN(C(=O)CCN2C(=O)/C(=C/c3cccs3)SC2=S)CC1	KB-V1 cytotox inconclusive, KB-3-1 tox inconclusive, SW480 rerep 5.8µM, MCF10A rereplic 23.1µM
O=C1c2[nH]nc(-c3ccccc3)c2C(c2ccccc2)N1c1cccc(C(F)(F)F)c1 (stereo unspecified)	KB-V1 cytotox 16µM, KB-3-1 tox inconclusive (no result: ELG1 DNA repair, SW480 rerep, MCF10A rereplic)
COc1ccc(C2CC(=O)c3cnc4c(-c5ccc(F)cc5)c(C)nn4c3C2)cc1OC (stereo unspecified)	none (no result: ELG1 DNA repair, SW480 rerep, MCF10A rereplic)
COc1ccc(/C=N/NC(=O)C[n+]2ccccc2)c(OC)c1	KB-V1 cytotox inconclusive, MCF10A rereplic 1µM
C/C(=N\NC(=O)Cc1ccc(Cl)cc1)c1ccccc1O	KB-V1 cytotox inconclusive, KB-3-1 tox inconclusive, SW480 rerep 14.6µM
CCOC(=O)N1CCN(S(=O)(=O)c2ccc(C(=O)Nc3sc4c(c3C(N)=O)CCN(CC)C4)cc2)CC1	ELG1 DNA repair inconclusive, KB-3-1 tox inconclusive, MCF10A rereplic inconclusive
CCOC(=O)c1c(C)oc2nc(C)nc(NCCCN3CCN(c4cc(C)ccc4C)CC3)c12	KB-V1 cytotox inconclusive (no result: ELG1 DNA repair, SW480 rerep, MCF10A rereplic)
Cc1ccc(C)c(NC(=O)C2CCCN(S(=O)(=O)c3c(C)noc3/C=C/N(C)C)C2)c1 (stereo unspecified)	MCF10A rereplic 18µM
CC1CCCCN1C(=O)CCC(=O)Nc1nnc(C(F)(F)F)s1 (stereo unspecified)	SW480 rerep inconclusive, MCF10A rereplic 23µM
CC(=O)c1ccc2c(c1)N(CCCN1CCC(CCO)CC1)c1ccccc1S2	KB-V1 cytotox inconclusive
O=C(c1cc(COc2ccc(F)cc2Cl)on1)N1CCCC(OCc2cccnc2)C1 (stereo unspecified)	KB-V1 cytotox 9.2µM
Cc1cc(=O)oc2cc(NC(=O)c3cccc(S(=O)(=O)N(C)C)c3)ccc12	ELG1 DNA repair inconclusive
CC(=O)N1CCN(C(=O)COC(=O)CNC(=O)c2ccc(C)cc2)CC1	ELG1 DNA repair inconclusive, KB-V1 cytotox inconclusive, MCF10A rereplic inconclusive
c1ccc(Nc2nc(-c3ccccc3)nc3ccccc23)cc1	SW480 rerep inconclusive, MCF10A rereplic inconclusive
CC(C)CN(C(=O)COC(=O)c1ccc2c(c1)OCCO2)c1c(N)n(Cc2ccccc2)c(=O)[nH]c1=O	none
N#CC1=C(N)N2C(=C(C#N)C1c1cccc(Br)c1)Nc1ccccc12 (stereo unspecified)	ELG1 DNA repair 2.9µM, KB-V1 cytotox 5.8µM, KB-3-1 tox inconclusive, SW480 rerep 15µM, MCF10A rereplic 21µM
COc1cccc(NC(CNS(=O)(=O)c2ccc(C)cc2)c2ccccc2)c1 (stereo unspecified)	KB-V1 cytotox 18µM, KB-3-1 tox inconclusive (no result: ELG1 DNA repair, SW480 rerep, MCF10A rereplic)
CC(c1ccccc1)N(CCC(c1ccccc1)C1CCOC(C)(C)C1)C(=O)c1ccco1 (stereo unspecified)	ELG1 DNA repair 23µM, KB-V1 cytotox 9.2µM, MCF10A rereplic 16µM
C[C@H]1Oc2ccccc2C(=O)C1C(=O)c1ccccc1 (stereo partly specified)	none (no result: ELG1 DNA repair)
CC1(O)CC(c2ccc(Cl)cc2)=NN1C(=O)c1ccc(Cl)cc1 (stereo unspecified)	KB-V1 cytotox inconclusive, SW480 rerep inconclusive, MCF10A rereplic 12µM
COCC(C)OC(=O)C(C#N)c1nc2ccccc2nc1N1CCN(Cc2ccccc2)CC1 (stereo unspecified)	ELG1 DNA repair 21µM, KB-V1 cytotox inconclusive
CS(=O)(=O)c1cccc(-c2nnc(NC(=O)c3ccc4ncsc4c3)o2)c1	none
O=[N+]([O-])C(/C=C(/Cl)[N+](=O)[O-])=C(N1CCCCC1)N1CCCCC1	SW480 rerep 15µM
CC1CCCCN1CC(O)COCCC12CC3CC(CC(C3)C1)C2 (stereo unspecified)	KB-V1 cytotox inconclusive, KB-3-1 tox 16µM, SW480 rerep inconclusive
c1ccc(-c2cc3c(N4CCOCC4)ncnc3s2)cc1	ELG1 DNA repair inconclusive, KB-V1 cytotox inconclusive, SW480 rerep inconclusive, MCF10A rereplic 13µM
O=C(/C=C/c1cccs1)Nc1cccc(NC(=O)/C=C/c2cccs2)n1	ELG1 DNA repair 16.4µM, KB-V1 cytotox 23.1µM, KB-3-1 tox 23.1µM, MCF10A rereplic 18.4µM
Cc1nn(-c2ccccc2)c(-n2cccc2)c1C(=O)NCCc1ccc(Cl)cc1	KB-V1 cytotox inconclusive (no result: ELG1 DNA repair, SW480 rerep, MCF10A rereplic)
COC(=O)c1[nH]c2ccccc2c1NC(=O)CN1CCN(C(=O)c2ccco2)CC1	ELG1 DNA repair 21µM
CCc1nnc(NC(=O)C2CCCN(c3nc(C)cc(C)n3)C2)s1 (stereo unspecified)	KB-V1 cytotox 9.2µM
CC(=O)c1c(C(C)=O)c(C)n(Cc2ccc3c(c2)OCO3)c1C	ELG1 DNA repair inconclusive, KB-V1 cytotox 2.6µM, KB-3-1 tox 13µM
COc1ccc(NC(=O)CS(=O)CC(=O)Nc2cccc3cccnc23)cc1 (stereo unspecified)	MCF10A rereplic inconclusive
CCOC(=O)Nc1ccc2c(c1)nc(CN1CCOCC1)n2C	none
CC(C)OC(=O)/C(=C\c1ccccc1)NC(=O)c1ccccc1	none
CN(C)c1ccc(C2N(c3ccc(Cl)cc3)C(=O)C3CCCN32)cc1 (stereo unspecified)	ELG1 DNA repair inconclusive, SW480 rerep inconclusive
CC(=O)N1CCN(c2ccc([N+](=O)[O-])cc2C#N)CC1	KB-V1 cytotox inconclusive
O=C(NNC1=Nc2ccccc2SC1)c1ccc(F)cc1	ELG1 DNA repair 9.2µM, KB-3-1 tox inconclusive
Brc1ccc(-c2csc3[n+]2CCCCC3)cc1	ELG1 DNA repair inconclusive, KB-V1 cytotox inconclusive, KB-3-1 tox inconclusive
CCOC(=O)c1[nH]c2ccc(Br)cc2c1NC(=O)CCN1CCC(C(=O)OCC)CC1	ELG1 DNA repair inconclusive, KB-V1 cytotox inconclusive, KB-3-1 tox inconclusive, SW480 rerep inconclusive, MCF10A rereplic 26µM
CCN(c1ccccc1)S(=O)(=O)c1ccc(Cl)c(NC(=O)CN2CCN(C)CC2)c1	ELG1 DNA repair inconclusive, MCF10A rereplic 16µM
COc1ccccc1NC(=O)Cn1cnc2sc(C(=O)Nc3ccc(OC)c(OC)c3)c(C)c2c1=O	KB-V1 cytotox inconclusive, SW480 rerep inconclusive
Brc1cc2c(cc1/C=N/Nc1nc3ccccc3s1)OCO2	ELG1 DNA repair inconclusive, KB-V1 cytotox inconclusive, SW480 rerep inconclusive, MCF10A rereplic 13µM

Bioassay records (PubChem)
